Data on 21 compounds can be found in the supplement of paper PMC6288085.

Structures can show the parent of a compound that is named as a salt. ± gives the uncertainty stated by the source.

The test system of the assay is Caenorhabditis elegans N2. The assay can be described thus: food intake (mean delta OD600 / animal over 72 h) with 50 uM loxapine co-treatment (OD600 units per animal); higher = more food eaten (less suppression of loxapine-induced hyperphagia). The settings on record: first compound 33 µM, loxapine concentration 50 µM. The protocol: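 C. elegans N2 adults (FUDR-sterilised, day 1) in 96-well plates fed gamma-irradiated bacteria. Each library drug (MedChemExpress FDA-approved library) at 33 uM was combined with loxapine at 50 uM. Food intake was measured as bacterial clearance: the change in OD600 from day 1 to 72 h, normalised per animal (mean over 14-21 wells of about 10-12 worms). Drugs flagged for bacterial lysis or sickness were excluded by the authors.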
In the case of `CC(=O)CCCCn1c(=O)c2c(ncn2C)n(C)c1=O` [pentoxifylline] + CN1CCN(C2=Nc3ccccc3Oc3ccc(Cl)cc32)CC1 [loxapine], the food intake came out at 0.0226 ± 0.002.

As to `Nc1nnc(-c2cccc(Cl)c2Cl)c(N)n1` [lamotrigine] + CN1CCN(C2=Nc3ccccc3Oc3ccc(Cl)cc32)CC1 [loxapine], the food intake came to 0.0237 ± 0.008.

In the case of `CCN(CC)C(=O)c1cccc(C)c1` + CN1CCN(C2=Nc3ccccc3Oc3ccc(Cl)cc32)CC1 [loxapine], the food intake is 0.023 ± 0.0029.

In the case of `Cc1nc(C(=O)NCC(=O)O)c(O)c2ccc(Oc3ccccc3)cc12` + CN1CCN(C2=Nc3ccccc3Oc3ccc(Cl)cc32)CC1 [loxapine], the food intake stood at 0.0228 ± 0.0037.

For `CC(=O)O[C@H]1CC[C@H]2[C@@H]3CCc4cc(O)ccc4[C@H]3CC[C@]12C` [b-estradiol 17-acetate] + CN1CCN(C2=Nc3ccccc3Oc3ccc(Cl)cc32)CC1 [loxapine], the food intake was 0.0213 ± 0.0046.

In the case of `CC(C)(C)C(=O)OCOP(=O)(COCCn1cnc2c(N)ncnc21)OCOC(=O)C(C)(C)C` [Adefovir dipivoxil] + CN1CCN(C2=Nc3ccccc3Oc3ccc(Cl)cc32)CC1 [loxapine], the food intake is 0.0231 ± 0.0029.

Take `NS(=O)(=O)c1ccc(C(=O)O)cc1` [carzenide] + CN1CCN(C2=Nc3ccccc3Oc3ccc(Cl)cc32)CC1 [loxapine]: the food intake worked out at 0.0251 ± 0.0067.

For `CCCCNc1ccc(C(=O)OCCN(C)C)cc1` [tetracaine (hydrochloride)] + CN1CCN(C2=Nc3ccccc3Oc3ccc(Cl)cc32)CC1 [loxapine], the food intake is 0.0236 ± 0.0037.

For the compound `CN(C)[C@@H]1C(O)=C(C(N)=O)C(=O)[C@@]2(O)C(O)=C3C(=O)c4c(O)cccc4[C@@](C)(O)[C@H]3C[C@@H]12` [Tetracycline (hydrochloride)] + CN1CCN(C2=Nc3ccccc3Oc3ccc(Cl)cc32)CC1 [loxapine], the food intake came to 0.0228 ± 0.0038.

`CCCc1nn(C)c2c(=O)[nH]c(-c3cc(S(=O)(=O)N4CCN(C)CC4)ccc3OCC)nc12` [sildenafil (citrate)] + CN1CCN(C2=Nc3ccccc3Oc3ccc(Cl)cc32)CC1 [loxapine]: the food intake turned out to be 0.024 ± 0.0028.

On to `COc1cc(O)c(C(=O)c2ccccc2)cc1S(=O)(=O)O` [sulisobenzone] + CN1CCN(C2=Nc3ccccc3Oc3ccc(Cl)cc32)CC1 [loxapine], for which the food intake is 0.0234 ± 0.0024.

For the compound `CCc1ccc(CCOc2ccc(CC3SC(=O)NC3=O)cc2)nc1` (stereo unspecified) [pioglitazone (hydrochloride)] + CN1CCN(C2=Nc3ccccc3Oc3ccc(Cl)cc32)CC1 [loxapine], the food intake amounted to 0.0215 ± 0.0041.

On to `CC(=O)OCC(=O)[C@@]1(O)CC[C@H]2[C@@H]3CCC4=CC(=O)CC[C@]4(C)[C@H]3C(=O)C[C@@]21C` [cortisone (acetate)] + CN1CCN(C2=Nc3ccccc3Oc3ccc(Cl)cc32)CC1 [loxapine], for which the food intake was found to be 0.0231 ± 0.0059.

As to `CN(Cc1cnc2nc(N)nc(N)c2n1)c1ccc(C(=O)N[C@@H](CCC(=O)O)C(=O)O)cc1` [methotrexate] + CN1CCN(C2=Nc3ccccc3Oc3ccc(Cl)cc32)CC1 [loxapine], the food intake came out at 0.0222 ± 0.0022.

With `CCOc1ccc(NC(C)=O)cc1` [phenacetin] + CN1CCN(C2=Nc3ccccc3Oc3ccc(Cl)cc32)CC1 [loxapine], the food intake came to 0.0226 ± 0.0036.

For `COc1ccc(CNc2nc(N3CCC[C@H]3CO)ncc2C(=O)NCc2ncccn2)cc1Cl` [avanafil] + CN1CCN(C2=Nc3ccccc3Oc3ccc(Cl)cc32)CC1 [loxapine], the food intake was 0.023 ± 0.0037.

On to `CC(CN1c2ccccc2Sc2ccccc21)N(C)C` (stereo unspecified) [promethazine (hydrochloride)] + CN1CCN(C2=Nc3ccccc3Oc3ccc(Cl)cc32)CC1 [loxapine], for which the food intake is 0.0219 ± 0.0024.

For `CC(C)(Oc1ccc(CCNC(=O)c2ccc(Cl)cc2)cc1)C(=O)O` [bezafibrate] + CN1CCN(C2=Nc3ccccc3Oc3ccc(Cl)cc32)CC1 [loxapine], the food intake was determined as 0.0212 ± 0.0034.

On to `Cc1ccnc(NS(=O)(=O)c2ccc(N)cc2)n1` [sulfamerazine] + CN1CCN(C2=Nc3ccccc3Oc3ccc(Cl)cc32)CC1 [loxapine], for which the food intake is 0.0224 ± 0.0031.

Consider `C#Cc1cccc(Nc2ncnc3cc(OCCOC)c(OCCOC)cc23)c1` [Erlotinib] + CN1CCN(C2=Nc3ccccc3Oc3ccc(Cl)cc32)CC1 [loxapine], for which the food intake amounted to 0.0212 ± 0.0034.

With `CC(=O)N1CCN(c2ccc(OCC3COC(Cn4ccnc4)(c4ccc(Cl)cc4Cl)O3)cc2)CC1` (stereo unspecified) [ketoconazole] + CN1CCN(C2=Nc3ccccc3Oc3ccc(Cl)cc32)CC1 [loxapine], the food intake came to 0.0239 ± 0.0034.
